Consider nine molecules from PubChem BioAssay (NCI).

What all share (experiment): NCI-60 one-dose screen, 48 h (100 = growth as untreated, 0 = no growth, -100 = all killed)
One experiment relates to HCT-15 colon. The following applies: 10 µM unless noted.
A further experiment has as its system HT29 colon. The following applies: 10 µM unless noted.
Another experiment relates to SNB-75 CNS. The following applies: 10 µM unless noted.
Another experiment deals with SNB-19 CNS. The note with it: 10 µM unless noted.
The subject of the next experiment is U251 CNS. The following applies: 10 µM unless noted.
The subject of another experiment is PC-3 prostate. The note with it: 10 µM unless noted.
In another experiment the test system is SK-MEL-5 melanoma. The note with it: 10 µM unless noted.
A further experiment deals with UACC-62 melanoma. The note with it: 10 µM unless noted.
The subject of the next experiment is LOX IMVI melanoma. The following applies: 10 µM unless noted.
A further experiment deals with SK-MEL-28 melanoma. The following applies: 10 µM unless noted.
The subject of the next experiment is EKVX NSCLC. The following applies: 10 µM unless noted.
Another experiment concerns SN12C renal. The note with it: 10 µM unless noted.
For a further experiment, the system named is UO-31 renal. The following applies: 10 µM unless noted.
The next experiment deals with TK-10 renal. The following applies: 10 µM unless noted.
In a further experiment the test system is ACHN renal. The following applies: 10 µM unless noted.
In the next experiment the test system is CAKI-1 renal. The note with it: 10 µM.
The subject of another experiment is A498 renal. The note with it: 10 µM unless noted.
The test system of a further experiment is CCRF-CEM leukemia. The following applies: 10 µM unless noted.
Another experiment relates to MOLT-4 leukemia. The note with it: 10 µM unless noted.
A further experiment concerns SK-MEL-2 melanoma. The following applies: 10 µM unless noted.

This is part of a sample that, as a whole, favours compounds with a hit. Of some 83,000 tested, about 20% had one in any assay.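 Treatment: one concentration, 48 hours, 96-well format. Scoring: percent growth, with anything below 10 considered active.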 A number with no mark means an inactive call. Activity calls are given as the source filed them.

For the molecule `CNC(=O)c1cc(Oc2ccc3nc(NC(=O)c4cc(C)cc(C)c4)sc3c2)ccn1`, the growth is 66.9% in the experiment on HCT-15 colon; 86% in the experiment on HT29 colon; 85.5% in the experiment with SNB-75 CNS; 81.3% with SNB-19 CNS; 89.3% in the experiment with U251 CNS; 47.9% in the experiment with PC-3 prostate. For the same molecule, the growth is 77.4% in the experiment with SK-MEL-5 melanoma; 76.9% with UACC-62 melanoma; 102% in the experiment with LOX IMVI melanoma; 79.9% in the experiment on SK-MEL-28 melanoma; 82% in the experiment on EKVX NSCLC; 90.3% in the experiment with SN12C renal. Moreover, the growth in the experiment on UO-31 renal is 78.8%; in the experiment with TK-10 renal, 78.5%; in the experiment on ACHN renal it was 93.4%; in the experiment with CAKI-1 renal, 79%; in the experiment on A498 renal, 59.7%; in the experiment with CCRF-CEM leukemia, 57.3%. The growth in the experiment on MOLT-4 leukemia was 58.3%.

On to `O=C1Nc2cc(OC(F)(F)F)ccc2Oc2ccc(-c3ccnc(N4CC[C@H](O)C4)c3)cc21`, for which the growth with HCT-15 colon was -30.6% (active); with HT29 colon, -58.7% (active); in the experiment on SNB-75 CNS it was -6% (active); in the experiment on SNB-19 CNS, 35.9%; in the experiment on U251 CNS, 4.76% (active); with PC-3 prostate it was 15%. Further, the growth was -58.4% (active) with SK-MEL-5 melanoma; 28.8% with UACC-62 melanoma; 3.23% (active) in the experiment with LOX IMVI melanoma; 24.6% in the experiment on SK-MEL-28 melanoma; 45.9% in the experiment on EKVX NSCLC; 7.37% (active) in the experiment with SN12C renal. Further, the growth was 24% in the experiment on UO-31 renal; 75.6% with TK-10 renal; 25.1% in the experiment on ACHN renal; 23.9% with CAKI-1 renal; 12.6% in the experiment with CCRF-CEM leukemia; 11.3% with MOLT-4 leukemia.

As to `CC(C)(C)CC(C)(C)n1nnnc1C(Nc1ccccc1)c1cc2cccc3ccc4cccc1c4c32` (configuration not stated), the growth in the experiment on HCT-15 colon was 78.5%; in the experiment with HT29 colon, 70.7%; in the experiment on SNB-75 CNS, 99.9%; in the experiment on SNB-19 CNS it was 95.1%; with U251 CNS, 88.7%; in the experiment on PC-3 prostate, 50.4%. Further, the growth in the experiment with SK-MEL-5 melanoma was 89.6%; in the experiment on UACC-62 melanoma, 67.4%; with LOX IMVI melanoma it was 85.1%; in the experiment on SK-MEL-28 melanoma, 90%; in the experiment with EKVX NSCLC it was 73.5%; in the experiment with SN12C renal it was 78.4%. Besides, the growth in the experiment with UO-31 renal was 73.1%; with TK-10 renal, 94.6%; in the experiment with ACHN renal, 87.5%; with CAKI-1 renal, 55.8%; in the experiment with CCRF-CEM leukemia, 86.7%; with MOLT-4 leukemia, 73.2%.

With `CCOC(=O)c1c(Nc2ccccc2)nn2c(-c3ccc(OC)c(OC)c3)ccnc12`, the growth in the experiment with HCT-15 colon is 18.4%; in the experiment on HT29 colon it was 62.3%; in the experiment on SNB-75 CNS, 68.7%; in the experiment on SNB-19 CNS, 80.1%; in the experiment on U251 CNS, 60.6%; with PC-3 prostate, 39.1%. Moreover, the growth is 32.4% with SK-MEL-5 melanoma; 77.1% in the experiment with UACC-62 melanoma; 37.6% in the experiment with LOX IMVI melanoma; 65.8% in the experiment with SK-MEL-28 melanoma; 77.1% with EKVX NSCLC; 67.9% in the experiment on SN12C renal. Further, the growth with UO-31 renal is 42.9%; in the experiment on TK-10 renal, 80.6%; in the experiment with ACHN renal it was 54.8%; in the experiment on CAKI-1 renal, 44.4%; in the experiment with CCRF-CEM leukemia, 30.9%; in the experiment on MOLT-4 leukemia, 36.5%.

Turning to `Clc1ccc(-c2csc(N/N=C/c3nc4ccccc4n3C3CC3)n2)cc1`, the growth with HCT-15 colon was 90.5%; in the experiment with HT29 colon, 99.8%; in the experiment with SNB-75 CNS, 82.4%; in the experiment with SNB-19 CNS it was 98.3%; in the experiment on U251 CNS it was 97.2%; with PC-3 prostate, 98.4%. Also, the growth was 97.1% in the experiment on SK-MEL-5 melanoma; 98.4% in the experiment on UACC-62 melanoma; 101% in the experiment on SK-MEL-28 melanoma; 106% in the experiment with SK-MEL-2 melanoma; 92.2% with EKVX NSCLC; 104% in the experiment with SN12C renal. The growth was 84.3% with UO-31 renal; 85.6% in the experiment with TK-10 renal; 104% with ACHN renal; 89.7% in the experiment with CAKI-1 renal; 108% in the experiment with A498 renal; 93.7% with CCRF-CEM leukemia. Moreover, the growth in the experiment on MOLT-4 leukemia is 98.2%.

In the case of `C/C(=C(/c1ccc(O)cc1)c1ccc(OCCN(C)C)cc1)c1ccc(Cl)cc1`, the growth is -26.8% (active) in the experiment with HCT-15 colon; -51.3% (active) with HT29 colon; 63.8% with SNB-75 CNS; 59.7% with SNB-19 CNS; 35.3% in the experiment with U251 CNS; 52.1% in the experiment on PC-3 prostate. In addition, the growth in the experiment on SK-MEL-5 melanoma is 42.9%; in the experiment with UACC-62 melanoma it was -27.3% (active); in the experiment on LOX IMVI melanoma, -22.2% (active); with SK-MEL-28 melanoma it was -74.1% (active); in the experiment with EKVX NSCLC, 61.4%; in the experiment with UO-31 renal, 50.6%. Further, the growth in the experiment with TK-10 renal is 85%; with ACHN renal it was 32.8%; in the experiment on CAKI-1 renal it was 36.2%; with A498 renal, 70.2%; with CCRF-CEM leukemia it was 53%; in the experiment on MOLT-4 leukemia it was 11.9%.

For `Cn1cc(-c2nn3cc(-c4cccnc4)nc3s2)c2ccccc21`, the growth with HCT-15 colon was 12.5%; in the experiment on HT29 colon it was 11.2%; in the experiment with SNB-75 CNS, 31.4%; in the experiment on SNB-19 CNS it was 42.6%; in the experiment with U251 CNS it was 26.6%; with PC-3 prostate, 35.8%. The growth in the experiment with SK-MEL-5 melanoma was 11.1%; in the experiment on UACC-62 melanoma, 31.1%; in the experiment on LOX IMVI melanoma, 37.9%; in the experiment on SK-MEL-28 melanoma it was 50.7%; in the experiment with EKVX NSCLC it was 43.8%; in the experiment on UO-31 renal it was 32.2%. In addition, the growth in the experiment on ACHN renal was 48.1%; in the experiment on CAKI-1 renal, 43.5%; in the experiment on A498 renal it was 36.6%; in the experiment with CCRF-CEM leukemia, 38%.

For `Cc1ccc(Cc2cnc(NC(=O)/C(C#N)=C/c3ccc(-c4ccc(Cl)cc4)o3)s2)cc1`, the growth with HCT-15 colon was 93.3%; in the experiment with HT29 colon, 97.1%; in the experiment on SNB-75 CNS, 94.9%; in the experiment on SNB-19 CNS, 106%; in the experiment with U251 CNS, 102%; with PC-3 prostate, 87.6%. The growth was 92.4% in the experiment with SK-MEL-5 melanoma; 95.4% in the experiment on UACC-62 melanoma; 81.3% in the experiment on LOX IMVI melanoma; 103% in the experiment on SK-MEL-28 melanoma; 92.7% with EKVX NSCLC; 97.4% with SN12C renal. For the same molecule, the growth with UO-31 renal was 90.1%; with TK-10 renal, 120%; in the experiment with ACHN renal it was 97.4%; in the experiment on CAKI-1 renal it was 83.8%; with CCRF-CEM leukemia it was 98.4%; in the experiment on MOLT-4 leukemia, 103%.

As to `Cc1cn(-c2cc(NC(=O)c3cncc(C#Cc4cnc5ccc(OCCCS(C)(=O)=O)nn45)c3)cc(C(F)(F)F)c2)cn1`, the growth in the experiment on HCT-15 colon is 37.8%; in the experiment with HT29 colon it was 16.1%; with SNB-75 CNS, 13.6%; in the experiment with SNB-19 CNS, 18.8%; in the experiment with U251 CNS, 26.8%; in the experiment on PC-3 prostate it was 52.8%. The growth was 2.76% (active) in the experiment with SK-MEL-5 melanoma; 21.4% with UACC-62 melanoma; 9.26% (active) in the experiment on LOX IMVI melanoma; 31.5% in the experiment with SK-MEL-28 melanoma; 16% in the experiment with EKVX NSCLC; 16.7% with SN12C renal. In addition, the growth is 38.3% in the experiment on UO-31 renal; 33.8% with TK-10 renal; 56.2% in the experiment with ACHN renal; 37.4% in the experiment with CAKI-1 renal; 6.72% (active) with CCRF-CEM leukemia; 9.79% (active) in the experiment with MOLT-4 leukemia.
